This is an account of results in PubChem BioAssay AID1259376 (The Scripps Research Institute Molecular Screening Center, 2018).

About 360 (7.7%) of roughly 4,700 compounds were called active.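 Rule for the calls: active = inhibition above a cutoff derived from the DMSO control wells (cut at about 30% in these data); inactive = the rest.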 Shown is part of a subset that was picked to be rich in actives.

The assay is described as follows: bead signal artefacts at single dose – biochemical, AlphaScreen, triplicate, counter-screen for MITF inhibitor project (AID 1259376). The note with it: LysRS AlphaScreen counterscreen, signal interference, at 2.6 µM, hits give high values.
By inhibition is commonly meant the drop in the measured response relative to a control, in per cent. Take `COc1cc(NC(=O)CCc2nc(C3=CCN(C)CC3)no2)cc(OC)c1OC`: the inhibition was 34.2% (active).

Consider `CCN1CCc2nc3ccccc3c(C(=O)O)c2C1`, for which the inhibition was 4.31% (inactive).

In the case of `COc1ccc(CN2CCN(C(C)C)CC2)cc1`, the inhibition is 10.5% (inactive).

As to `COc1cccc(CN2CCN(Cc3ccccc3F)CC2)c1`, the inhibition was 16.6% (inactive).

For `COc1ccccc1CN1CCN(C(=O)Cc2ccccc2)CC1`, the inhibition is 7.15% (inactive).
